Results as given in article PMC4336329 (PLoS ONE, 2015).
In all, about 310,000 compounds went through this assay and about 2,200 (0.71%) showed an effect of 50% or more. The effect is printed as a negative number. For the sample, strong results were picked, then their nearest neighbours and some compounds at random.

target: human ether-à-go-go-related gene (hERG) potassium channel (human, UniProt Q12809); assay: primary screen, population patch clamp on CHO cells stably expressing hERG; higher = less effect of the substance
Sequence (Q12809 whole entry, looked up): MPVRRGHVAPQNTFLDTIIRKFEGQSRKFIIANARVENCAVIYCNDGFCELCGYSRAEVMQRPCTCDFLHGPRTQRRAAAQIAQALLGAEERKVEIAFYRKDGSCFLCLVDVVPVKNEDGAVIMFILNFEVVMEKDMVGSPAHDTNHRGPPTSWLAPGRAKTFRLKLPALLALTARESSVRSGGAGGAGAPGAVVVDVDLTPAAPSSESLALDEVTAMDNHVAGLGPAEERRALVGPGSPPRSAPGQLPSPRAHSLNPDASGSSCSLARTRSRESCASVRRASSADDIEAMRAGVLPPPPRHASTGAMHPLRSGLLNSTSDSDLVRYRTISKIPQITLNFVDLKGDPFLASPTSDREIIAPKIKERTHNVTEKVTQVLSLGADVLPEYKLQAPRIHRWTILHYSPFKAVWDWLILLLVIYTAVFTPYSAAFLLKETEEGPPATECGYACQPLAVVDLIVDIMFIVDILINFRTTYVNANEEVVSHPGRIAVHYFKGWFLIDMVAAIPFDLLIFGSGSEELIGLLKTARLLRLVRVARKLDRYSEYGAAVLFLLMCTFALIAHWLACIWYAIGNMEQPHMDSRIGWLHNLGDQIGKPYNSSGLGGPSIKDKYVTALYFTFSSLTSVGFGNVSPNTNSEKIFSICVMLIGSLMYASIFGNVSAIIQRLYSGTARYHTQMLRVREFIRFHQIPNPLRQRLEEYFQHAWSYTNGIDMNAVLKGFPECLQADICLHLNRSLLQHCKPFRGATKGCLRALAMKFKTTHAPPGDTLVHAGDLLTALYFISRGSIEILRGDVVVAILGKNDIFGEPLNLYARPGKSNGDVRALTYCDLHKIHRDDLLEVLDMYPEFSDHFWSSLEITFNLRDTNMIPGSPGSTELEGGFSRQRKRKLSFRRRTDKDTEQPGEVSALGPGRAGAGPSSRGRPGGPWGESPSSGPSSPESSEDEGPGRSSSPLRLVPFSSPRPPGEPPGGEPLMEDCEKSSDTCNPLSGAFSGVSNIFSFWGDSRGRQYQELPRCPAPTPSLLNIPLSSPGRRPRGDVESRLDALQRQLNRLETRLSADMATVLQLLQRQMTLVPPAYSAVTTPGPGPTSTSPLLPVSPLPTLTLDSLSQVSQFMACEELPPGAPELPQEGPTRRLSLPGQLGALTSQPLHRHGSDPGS

| SMILES | hERG current change (%, negative = inhibition) at 1uM |
| --- | --- |
| O=C1N=C(N2CCOCC2)S/C1=C/c1ccc(-c2ccc(F)cc2)o1 | 9.65% |
| CCc1ccc(N(CC(=O)Nc2ccccc2C(=O)N2CCOCC2)S(C)(=O)=O)cc1 | 8.28% |
| COCCN(C(=O)COC(=O)c1ccc2[nH]c(C)c(C)c2c1)c1c(N)n(Cc2ccccc2)c(=O)[nH]c1=O | 7.98% |
| CCOCCCNC(=O)CN1CCN(Cc2ccccc2C)C1=O | 4.41% |
| O=[N+]([O-])c1ccc(C(O)CN2CCOCC2)cc1 (stereo not shown) | 18.6% |
| CCOC(=O)c1c(NC(=O)Nc2ccc(C)cc2)sc2c1CCN(C)C2 | 9.62% |
| Cn1c(SCC(=O)NCC2CCCO2)ncc(C(=O)Nc2ccc(F)cc2)c1=O (stereo not shown) | 5.38% |
| Cc1ccc2nc3c(c(N)c2c1)CCN3c1ccccc1.O=C(O)C(=O)O | -2.46% |
| O=C(/C=C/c1ccc(Cl)cc1)N1CCN(Cc2ccccc2)CC1 | -12.8% |
| Nc1nc(CN2CCN(Cc3ccccc3)CC2)nc(Nc2ccccc2)n1 | -56.3% |
| CCOC(=O)c1cnc2ccc(OCC)cc2c1N1CCN(C)CC1.Cl | -15.6% |
| O=C(Nc1ccc2nc3n(c(=O)c2c1)CCCCC3)c1ccccc1[N+](=O)[O-] | 14.6% |
| CCCCNC(=O)C1C2C=CC3(CN(Cc4ccc(C)cc4)C(=O)C13)O2 (stereo not shown) | 13.1% |
| CCN(CC)C(=O)C1CCN(Cc2ccc(OCc3ccccc3)cc2)CC1.O=C(O)C(=O)O | -13.3% |
| COc1ccc(CCNc2c3ccccc3nc3ccccc23)cc1OC.Cl | -59.8% |
| O=C(CN(Cc1ccccc1)S(=O)(=O)c1ccc(Br)cc1)NCC1CCCO1 (stereo not shown) | -80.5% |
| COc1ccc(-n2c(NN)nc3sc4c(c3c2=O)CCCC4)cc1 | -9.75% |
| O=C(NCc1ccccn1)/C(=N/O)c1ccccc1 | 9.34% |
| CCOC(=O)C1=C(N)OC2=C(C(=O)CC(C)(C)C2)C1c1ccco1 (stereo not shown) | -7.98% |
| CSc1cccc(NS(=O)(=O)c2ccc(F)cc2)c1 | 7.73% |
| O=[N+]([O-])c1ccccc1NC1CCN(Cc2ccccc2)CC1 | -26.7% |

| SMILES | hERG current change (%, negative = inhibition) at 1uM |
| --- | --- |
| O=C(CSc1nc(Cc2ccccc2)nc2ccccc12)Nc1nc2c(s1)CCCC2 | 15.9% |
| COc1cc(/C(C)=N/N2CCN(Cc3ccc(C)cc3)CC2)ccc1O | -3.97% |
| COCCn1c(=N)c(S(=O)(=O)c2ccc(Br)cc2)cc2c(=O)n3ccccc3nc21 | 9.15% |
| O=C(Cn1cncc1-c1ccc([N+](=O)[O-])cc1)Nc1ccccc1F | -0.387% |
| COc1ccc(C(OCC(O)CN(C)C2CCCCC2)c2ccc(OC)cc2)cc1 (stereo not shown) | -29.3% |
| CCOc1ccc2c(c1)sc(N)[n+]2Cc1cc(C)cc2cccnc12.[Br-] | -56.2% |
| COc1ccc(CNC(=O)COC(=O)CN2C(=O)C(C)Oc3ccc(C)cc32)cc1 (stereo not shown) | 9.75% |
| Cc1ccccc1CSc1ccc2nnc(-c3ccccn3)n2n1 | -50.9% |
| CCOc1ccc(NS(=O)(=O)c2ccc3c(c2)N(C(C)=O)CCO3)cc1 | 17% |
| NS(=O)(=O)OCCCc1ccc(C(F)(F)F)cc1 | 6.75% |
| COC(=O)Nc1c(C(=O)OC)cc(OC)c(OC)c1OC | 6.05% |
| c1ccc(Cn2c3ccccc3c3nnc(SCCN4CCCCC4)nc32)cc1 | -6.31% |
| COc1cc(NC(=O)C(C)Oc2ccccc2)c(OC)cc1NC(=O)c1ccccc1 (stereo not shown) | 13.2% |
| CCN1CCCC1CN(Cc1cc2ccc(C)cc2[nH]c1=O)C(=S)Nc1ccc(F)cc1 (stereo not shown) | -70.6% |
| COc1ccc(OC)c2c1nc1n2CCS1 | 4.74% |
| CC1CCCCC12NC(=O)N(CC(=O)Nc1ccc(N3CCOCC3)cc1)C2=O (stereo not shown) | 4.35% |
| C[C@]12CCC(=O)CC1CCC1C2CC[C@]2(C)C(OC(=O)CCC(=O)O)CCC12 (stereo partly shown) | 9.84% |
| COc1ccc(/C=C/CN2CCN(Cc3ccccc3)C(CCO)C2)cc1 (stereo not shown) | -28.9% |
| CC(C)(C)n1nc2c(c1NC(=O)c1ccc(C(F)(F)F)cc1)CS(=O)(=O)C2 | -9.67% |
| Cc1ccsc1C(=O)C1CCCN(Cc2cnc(N)nc2)C1 (stereo not shown) | 4.23% |
| O=C(CSc1nnc(-c2ccccn2)n1Cc1ccccc1)Nc1ccc2c(c1)OCO2 | 7.03% |

| SMILES | hERG current change (%, negative = inhibition) at 1uM |
| --- | --- |
| CN1CCN(c2nc(-c3ccncc3)nc3ccccc23)CC1 | -64.9% |
| O=C(NCCCn1ccnc1)/C(=C\c1cccs1)NC(=O)c1ccccc1 | -19.1% |
| Cc1cccc(Cn2c(SCCN3CCCCC3)nc3c2c(=O)[nH]c(=O)n3C)c1 | -80.7% |
| Cc1sc2ncnc(N3CCOCC3)c2c1C | -5.93% |
| COc1cc(Nc2c3ccccc3nc3ccccc23)cc(OC)c1OC | -32.7% |
| COc1ccc(-c2[nH]ncc2CN2CCN(c3ccc(F)cc3)CC2)cc1 | -4.53% |
| O=C(CSc1nnc(CNC(=O)c2ccc(F)cc2)o1)Nc1nccs1 | 13.2% |
| Cc1ccc(NC(=O)/C(C#N)=C/c2ccsc2)c(C)c1 | 15.6% |
| Cc1ccc(NC(=O)N2CCCCCC2)cc1 | 0.321% |
| COc1ccc(F)cc1C(=O)C1CCCN(Cc2ccc(O)cc2)C1 (stereo not shown) | -25.1% |
| Cc1oc(-c2ccc(Cl)cc2)nc1CN1CCC(C(=O)N2CCN(Cc3ccccc3)CC2)CC1 | -48.1% |
| O=C(CSc1nc(-c2ccccc2)cc(=O)[nH]1)Nc1ccc(F)c(F)c1 | 12.9% |
| CC1CCN(C(=O)C2CCN(CCCc3ccccc3)CC2)CC1.O=C(O)C(=O)O | -23.5% |
| COC(=O)c1sccc1-n1cccc1C(=O)C(=O)N1CCOCC1 | -87.6% |
| Cc1cccc(Cn2c(N3CCN(CCO)CC3)nc3c2c(=O)[nH]c(=O)n3C)c1 | 7.07% |
| COc1ccc(C2NCCc3[nH]cnc32)cc1 (stereo not shown) | 0.887% |
| Cc1ccc(-n2c(O)c(C=Nc3ccc(S(=O)(=O)Nc4ncccn4)cc3)c3ccccc3c2=O)cc1C | -2.78% |
| Cc1ccc(CSc2ccc3nnc(-c4cccnc4)n3n2)cc1 | -70.6% |
| COc1ccc(NC(=O)CN2CCN(CC(=O)Nc3ccc(F)cc3)CC2)c(OC)c1 | -83.3% |
| CC(=O)N1CCN(CC(=O)Nc2ccc([N+](=O)[O-])cc2Br)CC1 | -60.4% |
| O=C(CN1CCCC1)NN=C(c1ccccc1)c1ccccc1 | -49% |

| SMILES | hERG current change (%, negative = inhibition) at 1uM |
| --- | --- |
| CCOC(=O)c1sc(=S)n(-c2cc(OC)ccc2OC)c1N | 6.58% |
| CCn1c(N2CCN(Cc3ccc([N+](=O)[O-])cc3)CC2)nc2ccccc21.Cl | -81.2% |
| CN1CCN(C(=O)/C(=C/c2ccc(F)cc2)NC(=O)c2ccccc2)CC1 | -80.8% |
| O=C(Nc1ccc(F)cc1F)N1CCN(C/C=C/c2ccccc2)CC1 | -15.3% |
| Cc1ccc(N(CC(O)CN2CCCCC2)S(=O)(=O)c2ccccc2[N+](=O)[O-])cc1 (stereo not shown) | -48.8% |
| COc1ccc(C(=O)N2CCN(Cc3ccccc3)CC2)cc1[N+](=O)[O-] | -22.3% |
| O=C(Oc1ccc2c(c1)CCC2)N1CCOCC1 | 11.3% |
| Cc1ccc(NC(=O)COC(=O)CN2C(=O)COc3ccccc32)cc1 | 13.2% |
| CCOC(=O)CNc1c(-c2ccccc2)nc2ccc(Cl)cn12 | -27.6% |
| Cc1cc(N2CCN(C)CC2)n2cc(-c3ccc(F)cc3)nc2n1 | -89.8% |
| CCOC(=O)c1sc(NC(=O)CCN2CCCCCC2)c(C(=O)OCC)c1C | 10.6% |
| CC(C)C(=O)C1=Cc2cc([N+](=O)[O-])ccc2OC1N1CCOCC1 (stereo not shown) | 9.39% |
| CC(=O)Nc1cc(C(C)(C)C)c(O)c(C(C)(C)C)c1 | 13.4% |
| OCCC1CN(Cc2cnc(-c3ccccc3)s2)CCN1Cc1ccccc1 (stereo not shown) | 1.93% |
| COc1ccc(O)c(CN2CCC(n3nccc3NC(=O)C3CCCC3)CC2)c1 | -28.4% |
| CCN1C2=NCCCN2c2ccccc21.Cl | 2.9% |
| O=C(c1cc(-c2ccc(Cl)cc2)n(-c2ccc(Cl)c(Cl)c2)n1)N1CCOCC1 | 5.69% |
| OCCC1CN(Cc2nc(-c3ccc(F)cc3)cs2)CCN1CCc1ccccc1 (stereo not shown) | -69.3% |
| Cc1ccsc1C(=O)C1CCCN(Cc2ccccc2O)C1 (stereo not shown) | -3.16% |
